Assay results from PubChem BioAssay (EPA / NIEHS).
Results filed as inconclusive are left out. Calls of active or inactive are those of the source. Rule for the calls, unless noted: active = hit-call score of the fitted dose curve at least 0.9, where 1 is the maximum; inactive = score below 0.9.

Assays:
[1] = biological target: human Vitamin D Receptor (VDR), VDR (gene 7421) (UniProt P11473); assay: ATG_VDR_TRANS: Attagene TRANS-FACTORIAL HepG2 Assay for human Vitamin D Receptor (VDR) (AID 2283022; active = hit-call score of the fitted dose curve at least 0.9, where 1 is the maximum)
Summary of the method: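 HepG2 cells were transiently transfected with multiple GAL4-UAS reporter units, so signal reflects exogenous chimeric receptor-Gal4 activity. After 24 h compound exposure, reporter mRNA was measured by RT-PCR, fluorescent labelling and capillary electrophoresis, fitted for gain of signal versus DMSO.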

[2] = CCTE_Harrill_HTTr_CellCount_MCF7: CCTE's Cell Proliferation Assessment for the High-Throughput Transcriptomics (HTTr) Platform, Harrill Lab (AID 2284012; active = hit-call score of the fitted dose curve at least 0.9, where 1 is the maximum;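 note: count of Hoechst-stained nuclei per well by high-content imaging in MCF-7 cells; cells exposed to compound for six hours; intended direction is loss of nuclei count meaning fewer cells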)
Summary of the method: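 Chemicals in eight-point dilution series are added to MCF-7 cells for six hours, nuclei are stained with Hoechst and imaged, and per-well nuclei counts are fitted in both directions relative to DMSO controls.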

[3] = biological target: Estrogen-related receptor gamma (Homo sapiens) (UniProt P62508); assay: ATG_ERRg_TRANS: Attagene TRANS-FACTORIAL HepG2 Assay for human Estrogen-Related Receptor gamma (ERRg) (AID 2282977; active = hit-call score of the fitted dose curve at least 0.9, where 1 is the maximum;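 note: hits increase reporter signal over DMSO so potencies reflect activators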); conditions: HepG2 Attagene TRANS reporter, ERRg transactivation
Summary of the method: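 Transfect HepG2 with multiple GAL4-UAS reporter transcription units; dose chemicals 24 h; isolate RNA, reverse-transcribe with oligo(dT), PCR-amplify, label with 6-FAM, digest with HpaI; size fragments by capillary electrophoresis. DMSO serves as negative control.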

[4] = CEETOX_H295R_MTT_cell_viability: Viability Assessment in the CeeTox HT-H295R MTT Assay (AID 2283718);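 for AC50: curve fitted both ways so AC50 may mark viability loss or gain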
Summary of the method: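 Human H295R adrenal cells, prestimulated 48 h with 10 uM forskolin, were exposed 48 h to chemicals in 0.1% DMSO. Viability was measured in the same wells by MTT (0.5 mg/ml, 4 h, 37 C), absorbance 570/650 nm, as percent of controls.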

[5] = read-out: Vascular cell adhesion molecule 1 (VCAM1), VCAM1 (gene 7412); assay: BSK_MyoF_VCAM1: BioMAP Diversity Plus: MyoF Assay for Vascular cell adhesion molecule 1 (VCAM1) Biomarker Activity (AID 2284231); conditions: primary human lung fibroblasts
Summary of the method: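 Primary human lung fibroblasts were dosed with test chemical for 24 h, then cell-surface VCAM-1 was measured by ELISA. Activity was fitted in the positive direction against DMSO as negative control and baseline.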

[6] = read-out: Collagen IV, COL4A1 (gene 1282); assay: BSK_MyoF_CollagenIV: BioMAP Diversity Plus: MyoF Assay for Collagen IV Biomarker Activity (AID 2284247); conditions: primary human lung fibroblasts
Summary of the method: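 Steps: dose human lung fibroblasts; culture 24 h; quantify Collagen IV by ELISA; fit increase versus DMSO control. Parallel SRB total-protein staining (0.1% SRB after 10% TCA fixation, 560 nm) tracks overt cytotoxicity.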

[7] = read-out: Plasminogen activator inhibitor-1 (PAI1), SERPINE1 (gene 5054); assay: BSK_MyoF_PAI1: BioMAP Diversity Plus: MyoF Assay for Plasminogen activator inhibitor-1 (PAI1) Biomarker Activity (AID 2284256); conditions: primary human lung fibroblasts;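 for outcome: PAI-1 protein level measured by ELISA in fibroblast cultures; PAI-1 read 24 h after compound addition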
Summary of the method: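 ELISA read-out of PAI-1 from primary human lung fibroblast cultures 24 h after dosing; gain-of-signal fit versus DMSO control.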

[8] = read-out: Interleukin-8 (IL8), CXCL8 (gene 3576); assay: BSK_MyoF_IL8: BioMAP Diversity Plus: MyoF Assay for Interleukin-8 (IL8) Biomarker Activity (AID 2284261); conditions: primary human lung fibroblasts
Summary of the method: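 ELISA read-out of IL-8 from primary human lung fibroblasts, 24 h post-dose; positive-direction curve fitting relative to DMSO vehicle baseline.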

Decorin, DCN (gene 1634) = assay: BSK_MyoF_Decorin: BioMAP Diversity Plus: MyoF Assay for Decorin Biomarker Activity (AID 2284265); conditions: primary human lung fibroblasts
Summary of the method: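 Human lung fibroblasts in the MyoF system were exposed to compound for 24 h, after which decorin was quantified by ELISA. Activity was fitted in the positive direction relative to DMSO negative control.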

[9] = BSK_MyoF_SRB: Viability Assessment in the BioMAP Diversity Plus: MyoF Assay (AID 2284267); conditions: primary human lung fibroblasts;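 note: total protein by SRB absorbance in parallel cultures as cytotoxicity measure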
Summary of the method: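 Read-out is SRB absorbance at 560 nm, reflecting total protein in parallel lung fibroblast cultures harvested 24 h after compound addition. Cells were TCA-fixed (10%) and stained with 0.1% SRB; activity is referenced to DMSO.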

[10] = read-out: Matrix Metallopeptidase 1 (MMP1), MMP1 (gene 4312); assay: BSK_MyoF_MMP1: BioMAP Diversity Plus: MyoF Assay for Matrix Metallopeptidase 1 (MMP1) Biomarker Activity (AID 2284268); conditions: primary human lung fibroblasts
Summary of the method: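 ELISA readout of MMP1 in primary human lung fibroblast cultures, 24 h post-dosing. Gain of signal versus DMSO vehicle control defines activity. Parallel SRB staining (0.1% after 10% TCA fixation, 560 nm) flags overt cytotoxicity.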

[11] = read-out: TIMP metallopeptidase inhibitor 1 (TIMP1), TIMP1 (gene 7076); assay: BSK_MyoF_TIMP1: BioMAP Diversity Plus: MyoF Assay for TIMP metallopeptidase inhibitor 1 (TIMP1) Biomarker Activity (AID 2284269); conditions: primary human lung fibroblasts
Summary of the method: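 Fibroblasts from human lung are dosed with chemical, cultured 24 h, and assayed for TIMP-1 by ELISA. Increases over the DMSO baseline are scored, with SRB total-protein staining run in parallel for cytotoxicity.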

[12] = biological target: Oxysterols receptor LXR-alpha (Homo sapiens) (UniProt Q13133); assay: ATG_LXRa_TRANS: Attagene TRANS-FACTORIAL HepG2 Assay for human Liver X Receptor alpha (LXRa) (AID 2282980; active = hit-call score of the fitted dose curve at least 0.9, where 1 is the maximum); conditions: HepG2 Attagene TRANS reporter, LXRa transactivation
Summary of the method: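 HepG2 cells were transiently transfected with multiplexed reporter units driven by chimeric LXRa–GAL4 fusion proteins, then dosed for 24 h. Reporter mRNA was quantified by RT-PCR, fluorescent labelling and capillary electrophoresis; gain of signal fitted against DMSO baseline.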

[13] = biological target: human Ephrin type-A Receptor 2 (EphA2), EPHA2 (gene 1969) (UniProt P29317); assay: NVS_ENZ_hEphA2: NovaScreen (NVS) Enzymatic Assay for human Ephrin type-A Receptor 2 (EphA2) (AID 2283155; active = hit-call score of the fitted dose curve at least 0.9, where 1 is the maximum)
Summary of the method: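 Cell-free recombinant EphA2 kinase with specific substrate, 1 h, fluorescence with electrophoretic mobility-shift separation of substrate and product. Primary screen at 25 uM in duplicate; hits retested in singleton concentration-response up to 50 uM, referenced to DMSO.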

[14] = biological target: Norway rat Vesicular Monoamine Transporter (VMAT2), neurotransmitter transporter, Slc18a2 (gene 25549) (UniProt Q01827); assay: NVS_TR_rVMAT2: NovaScreen (NVS) Transporter Assay for Norway rat Vesicular Monoamine Transporter (VMAT2), neurotransmitter transporter (AID 2283376; active = hit-call score of the fitted dose curve at least 0.9, where 1 is the maximum;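 note: actives lower the bound radioligand signal below the DMSO level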)
Summary of the method: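 Radioligand displacement binding on rat forebrain tissue preparation, filter-based scintillation read-out 1 hour after dosing. Primary screen in duplicate at 25 uM, then concentration series for actives; loss of signal versus DMSO.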

[15] = biological target: human Caspase 2 (CASP2), CASP2 (gene 835) (UniProt P42575); assay: NVS_ENZ_hCASP2: NovaScreen (NVS) Enzymatic Assay for human Caspase 2 (CASP2) (AID 2283135; active = hit-call score of the fitted dose curve at least 0.9, where 1 is the maximum)
Summary of the method: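 E. coli-expressed enzyme in a cell-free protease assay, fluorescence read 1 h after dosing. Compounds at 25 uM in duplicate, with concentration-response up to 50 uM for hits; loss of signal against DMSO baseline.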

human Vitamin D Receptor (VDR), VDR (gene 7421), sequence (P11473 whole entry, looked up, the tested form may be a part): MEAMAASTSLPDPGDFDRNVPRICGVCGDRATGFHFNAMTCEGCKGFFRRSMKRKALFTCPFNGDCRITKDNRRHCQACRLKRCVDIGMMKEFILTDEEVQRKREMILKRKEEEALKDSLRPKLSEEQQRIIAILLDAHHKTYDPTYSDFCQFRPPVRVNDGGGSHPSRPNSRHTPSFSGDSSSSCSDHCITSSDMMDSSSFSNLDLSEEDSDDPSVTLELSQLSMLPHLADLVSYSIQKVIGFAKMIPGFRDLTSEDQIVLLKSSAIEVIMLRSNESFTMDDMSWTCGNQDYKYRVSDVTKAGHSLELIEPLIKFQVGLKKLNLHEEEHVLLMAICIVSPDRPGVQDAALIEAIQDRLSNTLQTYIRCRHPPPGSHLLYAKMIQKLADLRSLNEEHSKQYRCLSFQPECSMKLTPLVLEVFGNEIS
Estrogen-related receptor gamma (Homo sapiens), sequence (P62508 whole entry, looked up, the tested form may be a part): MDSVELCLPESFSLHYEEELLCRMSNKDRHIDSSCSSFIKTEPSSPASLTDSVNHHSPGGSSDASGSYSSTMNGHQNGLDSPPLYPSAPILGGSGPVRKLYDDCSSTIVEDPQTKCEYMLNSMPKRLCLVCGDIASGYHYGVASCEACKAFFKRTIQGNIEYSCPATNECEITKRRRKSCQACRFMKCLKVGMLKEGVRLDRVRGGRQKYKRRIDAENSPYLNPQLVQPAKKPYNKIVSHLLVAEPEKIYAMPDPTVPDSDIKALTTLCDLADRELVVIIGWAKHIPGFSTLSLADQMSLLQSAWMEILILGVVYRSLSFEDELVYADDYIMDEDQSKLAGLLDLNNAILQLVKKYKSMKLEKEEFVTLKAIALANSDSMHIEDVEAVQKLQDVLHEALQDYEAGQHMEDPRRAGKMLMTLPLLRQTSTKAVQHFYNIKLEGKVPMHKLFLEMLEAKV
Oxysterols receptor LXR-alpha (Homo sapiens), sequence (Q13133 whole entry, looked up, the tested form may be a part): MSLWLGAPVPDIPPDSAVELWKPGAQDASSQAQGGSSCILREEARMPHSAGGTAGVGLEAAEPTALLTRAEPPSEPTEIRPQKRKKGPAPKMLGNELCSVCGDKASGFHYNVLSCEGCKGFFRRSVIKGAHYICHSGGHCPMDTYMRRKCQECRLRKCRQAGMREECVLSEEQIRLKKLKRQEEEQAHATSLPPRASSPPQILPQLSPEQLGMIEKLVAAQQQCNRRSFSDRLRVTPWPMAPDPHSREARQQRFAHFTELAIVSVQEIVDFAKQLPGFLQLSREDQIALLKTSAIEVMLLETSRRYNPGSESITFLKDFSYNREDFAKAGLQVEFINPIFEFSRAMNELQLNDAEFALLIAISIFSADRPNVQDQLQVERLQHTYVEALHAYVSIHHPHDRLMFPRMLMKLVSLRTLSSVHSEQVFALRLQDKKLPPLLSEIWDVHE
human Ephrin type-A Receptor 2 (EphA2), EPHA2 (gene 1969), sequence (P29317 whole entry, looked up): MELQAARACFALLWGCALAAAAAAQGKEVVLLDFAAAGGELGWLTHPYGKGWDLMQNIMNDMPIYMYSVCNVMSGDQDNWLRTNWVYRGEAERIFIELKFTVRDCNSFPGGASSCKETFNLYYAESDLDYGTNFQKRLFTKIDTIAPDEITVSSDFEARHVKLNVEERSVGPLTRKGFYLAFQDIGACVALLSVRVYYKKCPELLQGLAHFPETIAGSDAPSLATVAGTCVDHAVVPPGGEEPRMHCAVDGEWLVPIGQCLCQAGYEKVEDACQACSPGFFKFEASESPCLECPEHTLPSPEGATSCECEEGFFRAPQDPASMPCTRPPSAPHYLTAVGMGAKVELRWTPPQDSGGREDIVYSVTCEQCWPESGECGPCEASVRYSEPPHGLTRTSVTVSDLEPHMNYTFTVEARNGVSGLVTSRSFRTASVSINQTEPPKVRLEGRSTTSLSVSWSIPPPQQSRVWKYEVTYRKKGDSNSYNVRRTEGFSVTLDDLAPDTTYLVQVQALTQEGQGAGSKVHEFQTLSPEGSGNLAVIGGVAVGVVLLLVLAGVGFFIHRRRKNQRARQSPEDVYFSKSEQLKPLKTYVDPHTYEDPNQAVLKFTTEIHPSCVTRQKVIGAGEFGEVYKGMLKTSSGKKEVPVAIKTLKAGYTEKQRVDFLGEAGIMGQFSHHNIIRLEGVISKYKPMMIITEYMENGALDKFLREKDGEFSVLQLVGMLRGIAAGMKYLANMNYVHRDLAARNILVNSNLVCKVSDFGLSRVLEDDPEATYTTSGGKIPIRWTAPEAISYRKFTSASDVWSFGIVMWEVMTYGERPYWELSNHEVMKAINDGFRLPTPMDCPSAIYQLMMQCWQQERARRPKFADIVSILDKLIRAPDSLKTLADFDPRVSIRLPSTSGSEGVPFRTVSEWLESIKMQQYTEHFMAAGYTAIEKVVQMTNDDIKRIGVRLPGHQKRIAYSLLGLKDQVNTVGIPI
Norway rat Vesicular Monoamine Transporter (VMAT2), neurotransmitter transporter, Slc18a2 (gene 25549), sequence (Q01827 whole entry, looked up): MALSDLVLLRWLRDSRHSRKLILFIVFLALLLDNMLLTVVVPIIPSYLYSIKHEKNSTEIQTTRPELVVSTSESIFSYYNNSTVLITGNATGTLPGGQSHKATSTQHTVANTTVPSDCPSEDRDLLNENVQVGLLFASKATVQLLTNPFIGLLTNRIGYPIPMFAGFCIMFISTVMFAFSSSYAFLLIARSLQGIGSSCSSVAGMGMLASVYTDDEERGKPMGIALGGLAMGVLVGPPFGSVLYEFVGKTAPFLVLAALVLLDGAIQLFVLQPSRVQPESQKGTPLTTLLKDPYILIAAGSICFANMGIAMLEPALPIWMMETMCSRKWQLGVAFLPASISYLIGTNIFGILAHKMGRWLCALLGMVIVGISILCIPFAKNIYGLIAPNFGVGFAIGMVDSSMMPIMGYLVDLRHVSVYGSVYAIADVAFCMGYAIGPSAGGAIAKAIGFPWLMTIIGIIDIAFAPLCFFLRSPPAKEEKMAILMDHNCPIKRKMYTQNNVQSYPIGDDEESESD
human Caspase 2 (CASP2), CASP2 (gene 835), sequence (P42575 whole entry, looked up): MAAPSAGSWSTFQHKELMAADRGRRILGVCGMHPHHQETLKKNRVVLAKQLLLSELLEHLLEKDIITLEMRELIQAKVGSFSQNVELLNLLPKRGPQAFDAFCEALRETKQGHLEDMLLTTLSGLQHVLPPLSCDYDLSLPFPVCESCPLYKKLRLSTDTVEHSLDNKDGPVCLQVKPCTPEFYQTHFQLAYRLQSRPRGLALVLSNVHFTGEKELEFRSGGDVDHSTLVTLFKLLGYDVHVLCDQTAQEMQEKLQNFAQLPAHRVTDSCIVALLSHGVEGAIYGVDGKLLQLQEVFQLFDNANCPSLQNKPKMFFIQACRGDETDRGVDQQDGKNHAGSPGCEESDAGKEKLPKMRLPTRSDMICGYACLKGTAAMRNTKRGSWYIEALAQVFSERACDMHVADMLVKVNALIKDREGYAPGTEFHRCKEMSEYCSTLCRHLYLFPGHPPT

With `Cl/C=C\CCl` the outcome [1] was “inactive” and the outcome [2] was “inactive”.
In the case of `N#CCNCC#N`, the outcome [3] is reported as “inactive” and the outcome [1] is reported as “inactive”.
In the case of `O=[N+]([O-])c1ccc(Cl)cc1`, the outcome [1] is reported as “inactive”.
With `Cc1cc(C)c(C2=C(OC(=O)CC(C)(C)C)C3(CCCC3)OC2=O)c(C)c1` the AC50 [4] was 93.1 µM (active).
For `C=CCN(CC=C)C(=O)C(Cl)Cl`, the outcome [5] was “inactive”, the outcome [6] was “inactive” and the outcome [7] was “inactive”. For the same molecule, the outcome [8] was “inactive”, the outcome (Decorin, DCN (gene 1634)) was “inactive” and the outcome [9] was “inactive”. For the same molecule, the outcome [10] was “inactive” and the outcome [11] was “inactive”.
In the case of `CN(N=O)c1ccccc1`, the outcome [1] is reported as “inactive”.
With `C[C@]12CC[C@H](O)C[C@H]1CC[C@@H]1[C@@H]2C[C@@H](O)[C@]2(C)[C@@H](C3=CC(=O)OC3)CC[C@]12O` the outcome [3] was “inactive”, the outcome [12] was “inactive” and the AC50 [4] was 2.57 µM (active).
For `O=[N+]([O-])C=Cc1ccccc1`, the outcome [3] was “inactive”, the AC50 [5] was 11.1 µM (active) and the AC50 [6] was 3.97 µM (active). For the same molecule, the AC50 [7] was 12.3 µM (active), the AC50 [8] was 9.76 µM (active) and the outcome (Decorin, DCN (gene 1634)) was “inactive”. The AC50 [9] was 20 µM (active), the outcome [10] was “inactive” and the AC50 [11] was 13.2 µM (active).
In the case of `SCc1ccco1`, the outcome [1] is reported as “inactive”.
In the case of `CC(C)(Cl)Cl`, the outcome [12] is reported as “inactive” and the outcome [2] is reported as “inactive”.
For `c1ccc(Nc2ccc3ccccc3c2)cc1`, the outcome [4] was “inactive”, the AC50 [5] was 31.2 µM (active) and the outcome [6] was “inactive”. For the same molecule, the AC50 [7] was 31.6 µM (active), the outcome [8] was “inactive” and the outcome (Decorin, DCN (gene 1634)) was “inactive”. For the same molecule, the AC50 [9] was 35.5 µM (active), the outcome [10] was “inactive” and the AC50 [11] was 34.4 µM (active).
In the case of `CCCCCCCCCCCCCC[P+](CCCC)(CCCC)CCCC`, the AC50 [13] is reported as 9.76 µM (active).
For `NC(=NCCCCCCN=C(N)/N=C(\N)Nc1ccc(Cl)cc1)/N=C(\N)Nc1ccc(Cl)cc1`, the outcome [14] was “inactive”.
With `Oc1cc2ccccc2c2ccccc12` the AC50 [15] was 14.6 µM (active).
